The values below come from article PMC12136788.

The full ranking holds about 24,000 sequences; the median of “enrichment r” is about 0.99, and the highest 2% start at about 3.7. The entries come from a sample that favours the highest values as a whole.

Sequences and labels used below:
T1: UNK ZnF1-3 (human, UniProt Q9C0B0 31-174)
T1 sequence: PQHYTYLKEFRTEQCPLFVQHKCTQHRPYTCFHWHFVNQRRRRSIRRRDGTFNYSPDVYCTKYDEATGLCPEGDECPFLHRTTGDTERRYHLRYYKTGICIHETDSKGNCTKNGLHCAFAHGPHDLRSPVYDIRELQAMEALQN

B1: chr4:62795864:62795865:+_ENSMUSG00000028358_ENSMUST00000107415|mus_mus|FALSE|FALSE (ssRNA)
RNA: GGGAGUUCUACAGUCCGACGAUCGCCUCCCAGAAAUCACAUGUGAAAAGAAACCGAGUCCCCCAUAAGAUAAAAAAUUUGCUAAAGUAUUGUGAAAAAUGACGACAACAACAACAACAAAAUUGAGUGGAGAGUCAGCUAUGUCAACAGAGGAUUGAGCAUCA
B2: 113942580_113943501_80_5pUTR_ENSG00000119927_ENST00000348367|human|control|control (ssRNA)
RNA: GGGAGUUCUACAGUCCGACGAUCAUAAAACUUCAGGACUCAGCUAUCAGUUUCGGGUGCAGAAUGUCCAUACAACAGGGGAGCCGCUGCUGCCCUAGCAGCUCCAGCUUCGGCUGCUGCAGAAGCCCGCACUUCCAGUCCCGGCAACAGAGGAUUGAGCAUCA
B3: chr7:65419240:65419241:+_ENSG00000196715_ENST00000360768|hu_mus|motif|central (ssRNA)
RNA: GGGAGUUCUACAGUCCGACGAUCGCUGGCCAUCAGUCUUCCUUAGGCUGCAGCUGUCGCUUCCAGGCCUCAUUCAAAUAAACGGGUCGUUUGUAAUUGAUGAUGAGGAGGAGGAAGUUCAGCACAUAUGUGGUGACGCAGAUGCAACAGAGGAUUGAGCAUCA
B4: chr11:107358869:107358870:+_ENSMUSG00000020720_ENSMUST00000021063|mus_hu|FALSE|FALSE (ssRNA)
RNA: GGGAGUUCUACAGUCCGACGAUCCUCUGGAAGUUGAUAAUUCCUGCUAAUCUGUCUACUUUAGCAAAGAUGGUCUUGUUAACUACUAGAUUUGAGAGAAAGGCUUCGGACUCAUCAACAGAUAGAUCCAGAAGCUGUGCCAUCCAACAGAGGAUUGAGCAUCA
B5: chr3:55808730:55808731:-_ENSMUSG00000027799_ENSMUST00000029374|mus_mus|FALSE|FALSE (ssRNA)
RNA: GGGAGUUCUACAGUCCGACGAUCUGACGUCGUAUGAAUUCUGAAGUCUUUCUCUUCCAUUAUGCUUGAUGUGCACGUUAACUCUACACUCGCAGUCAUGUGAGCAAGCAACCCAAGAUCAUCACUGACACCAAGAUGUACUUGCAACAGAGGAUUGAGCAUCA
B6: 75313438_75313660_4053_CDS_ENSMUSG00000020850_ENSMUST00000102510|mouse|control|control (ssRNA)
RNA: GGGAGUUCUACAGUCCGACGAUCCUUGGACCACCUGAGGUCAGACUGGGGGAUAAGCACAUGGCCCAUCGAGAGCAUGCCAAGCCCACCCAGCUCCUUAGGGGUGUAGAAUACAACAGGCGGGAACCGGCUAGGCAUCUUGGACAACAGAGGAUUGAGCAUCA
B7: chr10:123500321:123500322:-_ENSG00000107669_ENST00000369043|hu_hu|motif|central (ssRNA)
RNA: GGGAGUUCUACAGUCCGACGAUCACGUUAAGAAACUACACACAACAAAUAUUUGCAAAAUGAAUGAAAAAUAGGAUAAAGCGGUUUAAAAGUCAACAUAGUAAUAUUUAUCUAAAUAAUUUUAAUCAAAUGUACAACAUAUUUCAACAGAGGAUUGAGCAUCA
B8: chr6:117881578:117881579:-_ENSG00000047932_ENST00000052569|hu_mus|FALSE|FALSE (ssRNA)
RNA: GGGAGUUCUACAGUCCGACGAUCCUUUAAUGUAGAAUAUGUCAUUUUUAUUUACAGGCUAAUUAAGAAUAUGAAACUCAACUAGAUAUAAUACAAUUAUCAUAAAUCCCCUUAUAUGUAAAUUAAUAUAUUUUUUGUUUUAAACAACAGAGGAUUGAGCAUCA
B9: chr19:15271055:15271056:-_ENSG00000074181_ENST00000263388|hu_hu|FALSE|FALSE (ssRNA)
RNA: GGGAGUUCUACAGUCCGACGAUCCAUAUAUAUAUUUUGUAAAAAAUAAUAAUAAUAAGUUUGUUUAAAUGAAUUUGUUUCUAUACAAAAUGUAAAAAAAAAAAGAAAAAUAAAAAUAAUAAUAAUUCAUUCAUGUCAGAGUGUCAACAGAGGAUUGAGCAUCA
B10: chr19:53454881:53454882:-_ENSMUSG00000025024_ENSMUST00000025997|mus_mus|motif|central (ssRNA)
RNA: GGGAGUUCUACAGUCCGACGAUCGUUUCAUUCUACCAAAGCCAAACAAUGACAACAAUGUAUCUUCCUUACUCAGCAUCGGAGCAAUCAGUUACCUUUAGAAAAAUACAAGGAUAAAAAGGAGAGUGUAAAGUAAAGCCCUGCCAACAGAGGAUUGAGCAUCA
B11: 207631549_207631669_399_CDS_ENSG00000118246_ENST00000403094|human|control|control (ssRNA)
RNA: GGGAGUUCUACAGUCCGACGAUCAAAAAUGAAUGCAUCCUGAAAGAGAUAUCUAAUGAUAUCAGUUGAUUGCAUUCUGUUAUGAAAGUUAUUUAAAAUGUUCCAGUUUGAAUGAACUAUUUUUGGUUUGCAAAGUCCCAAACACAACAGAGGAUUGAGCAUCA
B12: chr4:95690885:95690886:+_ENSMUSG00000028572_ENSMUST00000156910|mus_mus|mus_mus_mus_hu_False|78_98 (ssRNA)
RNA: GGGAGUUCUACAGUCCGACGAUCUUUAGAAAAUGUUAAUGUUAAAUCUAAAAUAUUGUAAUUUUAAUAUUUUAUUUUACCAGAAGUCACAGGCAAGCAGACACUACAAGAAUAUAUGAAAAUGAAACUCAACAAUAUAACUGUCAACAGAGGAUUGAGCAUCA
B13: chr19:46159329:46159330:+_ENSMUSG00000015176_ENSMUST00000165017|mus_hu|FALSE|FALSE (ssRNA)
RNA: GGGAGUUCUACAGUCCGACGAUCGGUCAAGUUGUCAAAAAAUGUCUUUCAACAGUAGAAAAGUUUGCUUUCAAAUUAAAAAACAAAGCACGUAUUGCAAACAUCGUGUAAUGAUAAAAUUACAGAAAAAAAUAUAUUCAGAAUCAACAGAGGAUUGAGCAUCA
B14: chr4:125586161:125586162:-_ENSG00000151458_ENST00000504087|hu_mus|FALSE|FALSE (ssRNA)
RNA: GGGAGUUCUACAGUCCGACGAUCCACGACGUCCUAAACAGUUGAUUUACAAAAUUUAAAUAUUUGAAUUUCAAAAAUAGCCAUUUAUUAUUAUUUUUUUAUUUGUGGGACCGUUUCUUAUCUUUGUAAUAGAGAAGUCAUUGUCAACAGAGGAUUGAGCAUCA

The target in this experiment is T1, UNK ZnF1-3. Briefly: nsRBNS (natural sequence RNA bind-n-seq); RBNS binding buffer (assumed for nsRBNS): 25 mM Tris pH 7.5, 150 mM KCl, 3 mM MgCl2, 0.01% Triton X-100, 500 ug/ml BSA, 20 U/ml SUPERase-In, 4 C; UNK is unkempt and MSI1 is Musashi-1; names of the RNAs are library labels; protein concentration not given here; high values mean tight binding.
B1 registered a binding signal of 3.53 enrichment R. As for B2, the figure is 1.22 enrichment R; as for B3, 1.01 enrichment R; as for B4, 3.65 enrichment R. In turn, B5 gave a binding signal of 0.64 enrichment R. On to B6, for which the binding signal was 0.919 enrichment R.

For B7, the binding signal was 6.73 enrichment R.

The molecule B8 came in with a binding signal of 4.33 enrichment R. Molecule B9 had a binding signal of 9.9 enrichment R. As for B10, the figure is 1.52 enrichment R; as for B11, 0.397 enrichment R. Turning to B12, the binding signal is 3.29 enrichment R. Then B13, with 6.25 enrichment R; and B14, with 3.35 enrichment R.
